High-throughput results deposited in PubChem BioAssay by National Center for Advancing Translational Sciences (NCATS).
HCV inh = HCV inhibition | hit rate 3.4% among 340,000 | Huh7.5.1 HCVcc-Cre infection, luciferase reporter, 44 h | AID 651820 | Potency, µM (series often up to 41.8 µM), actives largely listed as inhibitors
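Seed cells (1,000/well) for 4 h; treat with compound and infect with HCVcc-Cre, moi about 0.5. Incubate 44 h, then detect luciferase activity.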
HCMV inh = inhibitors of human cytomegalovirus. activity change, negative = inhibition, % at 57.5 µM. HFF cells, HCMV-luciferase reporter, 72 h; active compounds read low. hit rate 4.5% among 410,000. AID 1259415; in the data active = activity change below about -60%; inconclusive = no clear call, values can overlap the other calls; inactive = above about -39%
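Cell-based, HFFs, 1000 cells/well, 16 h 37C; cpds in DMSO + HCMV-luc, MOI 1 PFU/cell; 72 h 37C; OneGlo luminescence after 5 min RT; norm. to buffer vs Salinomycin 10uM.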
Pf growth 48h = inhibits P. falciparum growth in the first generation, 48 h. P. falciparum luciferase growth in erythrocytes, 48 h. Potency, µM (doses to about 28.7 µM), most hits filed as inhibitors. hit rate 5.9% among 310,000
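Compounds are pin-transferred into medium, infected erythrocytes (2% hematocrit, 0.1% parasitemia final) are added, and plates sit one parasite generation at 37 C in 5% CO2. Detection reagent is then added and luminescence measured.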
Pf growth 96h = P. falciparum growth inhibition at 96 hour, primary screen for plastid delayed-death inhibitors; P. falciparum luciferase reporter growth, 96 h; Potency, µM (titrated, usually from 28.7 µM), hits mostly inhibitors; hit rate 6.9% among 320,000
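P. falciparum expressing integrated firefly luciferase grown in erythrocytes (2% hematocrit, 0.05% parasitemia final) with compounds for 96 hours at 37 C, 5% CO2. Growth inhibition read as loss of luminescence after adding luciferase detection reagent.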
Of the large screens only hits and unclear results are named; the others gave an inactive call. This is a sample that favours compounds with a hit; in the whole collection about 13% have one here. Unless noted, calls follow the shape of the dose curve; as a rule, active = well fitted inhibition curve with a large enough effect; inconclusive = small, poorly fitted or top-dose-only effect, or another doubt; inactive = no such curve, though single readings can be large or run the other way.

CCNc1nc(NC(C)C)nc(Oc2ccc(OCCOc3ccc(C)cc3)nn2)n1	Pf growth 48h inconclusive, Pf growth 96h 11.7µM
Cc1cc(C(F)F)n2nc(C(=O)Nc3ccc(C(C)C)cc3)nc2n1	none (no result: HCV inh, Pf growth 48h, Pf growth 96h)
C[C@H](NC(=O)c1nc[nH]c1C(=O)N1CCNCC1)C(=O)OC(C)(C)C	HCMV inh -65
CCCCOc1ccc(/C=C/C(=O)NCCc2nc3ccccc3[nH]2)cc1	Pf growth 48h inconclusive, Pf growth 96h 12µM (no result: HCV inh)
NC(=S)N/N=C1\CC(c2ccc3c(c2)OCCCO3)Oc2ccc(F)cc21 (configuration not stated)	HCV inh 8.9µM, Pf growth 48h inconclusive, Pf growth 96h inconclusive
Cc1ccc(-c2nc(=S)c3c(n2Cc2ccco2)CC(C)(C)OC3)cc1	Pf growth 48h inconclusive, Pf growth 96h 8.3µM (no result: HCMV inh)
CCOC(=O)c1cc(NC(=O)C2C3C=CC(O3)C2C(=O)O)cc(C(=O)OCC)c1 (configuration not stated)	Pf growth 48h inconclusive, Pf growth 96h 12µM
COc1ccc(NC(=O)CCNS(=O)(=O)c2ccc3c(c2)CCN3C(=O)C2CC2)cc1Cl	none (no result: HCV inh, Pf growth 48h, Pf growth 96h)
COc1ccc(Cn2c(=O)c3[nH]cnc3n(-c3ccc(C)cc3)c2=O)cc1	HCV inh inconclusive, Pf growth 48h inconclusive, Pf growth 96h 2.3µM
O=C(COCc1cc(-c2ccc3c(c2)OCO3)on1)Nc1cc(C(F)(F)F)ccc1Cl	none (no result: HCV inh, Pf growth 48h, Pf growth 96h)
CCCc1cc(=O)[nH]c(SCCc2ccccc2)n1	Pf growth 96h 9.3µM
COCCn1nnnc1C(C(C)C)N(Cc1ccccc1)Cc1cc2cc(OC)ccc2[nH]c1=O (configuration not stated)	HCV inh inconclusive, Pf growth 48h 8.3µM
OC(CN1CCCCC1)Cn1c2ccc(Cl)cc2c2cc(Cl)ccc21 (configuration not stated)	HCV inh inconclusive, Pf growth 48h 1.9µM, Pf growth 96h inconclusive
O=c1c2ccccc2nc(/C=C/c2ccccc2O)n1-c1ccc(Br)cc1	HCMV inh -63 (no result: HCV inh, Pf growth 48h, Pf growth 96h)
CC1=CC(=O)C2=C(C)CC(O)C3C(C)C(=O)OC3C12 (configuration not stated)	Pf growth 96h 13µM
COC(=O)C1=C(C)NC(C)=C(C(=O)OC)C1c1cc2cc(C)ccc2[nH]c1=O	none
Cc1ccc(C)c(N2CCN(C(=O)CC3Sc4ccccc4NC3=O)CC2)c1 (configuration not stated)	HCV inh 10µM, Pf growth 48h inconclusive, Pf growth 96h inconclusive
CC(=O)Nc1cccc(NC(=O)CC2(C)N=C(c3cccc(Br)c3)N(C)O2)c1 (configuration not stated)	none (no result: HCV inh, Pf growth 48h, Pf growth 96h)
COc1ccc(C2CCCN2C(=S)Nc2cccc(C)c2)cc1OC (configuration not stated)	Pf growth 48h 12µM, Pf growth 96h inconclusive
O=C(N/N=C/c1ccccc1)c1ccc(OCc2ccccc2)cc1	none
O=C(NC1CCCCC1)/C(=C/c1ccc(Cl)cc1)NC(=O)c1ccccc1	none (no result: HCV inh, Pf growth 48h, Pf growth 96h)
COc1cc(/C=C(/C(=O)c2cccs2)c2nc3ccccc3[nH]2)ccc1O	HCV inh inconclusive, HCMV inh -98.8, Pf growth 48h 2.08µM, Pf growth 96h 1.17µM
CCOc1ccc(-n2c(-c3ccccc3)c[n+]3c2CCC3)cc1	Pf growth 48h inconclusive, Pf growth 96h inconclusive
CCOc1ccc(S(=O)(=O)O)c2cccnc12	none (no result: HCV inh)
CN(CCCC(=O)Nc1ccc(Br)cc1F)S(=O)(=O)c1ccccc1	HCV inh inconclusive, HCMV inh inconclusive, Pf growth 96h 6.6µM
COc1ccc(OC)c(CN2CCN(Cc3cc(=O)oc4cc(O)ccc34)CC2)c1	Pf growth 48h 3.7µM, Pf growth 96h 2.6µM
COc1ccc(CN(CCC(c2ccccc2)c2ccc(OC(C)C)cc2)C(=O)CCl)cc1OC (configuration not stated)	HCV inh inconclusive, HCMV inh -100, Pf growth 48h inconclusive, Pf growth 96h 3.7µM
CC1CCc2nc(NC(=O)C3CC3)sc2C1 (configuration not stated)	none (no result: Pf growth 96h)
Cc1cc(C)c(NC(=O)Cn2c(=O)n(Cc3ccco3)c(=O)c3ccccc32)c(C)c1	Pf growth 48h 13.1µM
Cc1[nH]c2ccc(C(=O)NCCCN3CCOCC3)cc2c1C	Pf growth 96h inconclusive
COc1ccc(C(C[N+](=O)[O-])c2c(-c3ccccc3)cc3ccccn23)cc1 (configuration not stated)	Pf growth 48h inconclusive
COc1cc2c(cc1NC(=S)NC(=O)c1c(OC)cccc1OC)oc1ccccc12	HCMV inh inconclusive, Pf growth 48h 4.1µM, Pf growth 96h 3.7µM
COc1ccccc1N(CC(=O)NCCc1ccccc1)C(=O)CCC(=O)Nc1cc(C)ccn1	Pf growth 96h inconclusive
Cc1ccc(OCC(=O)Nc2nonc2-c2ccc(Br)cc2)cc1C	none (no result: HCV inh, Pf growth 48h, Pf growth 96h)
CCCN(CCC)C(=O)C1CCN(c2cc(C)nc3c(-c4ccc(Cl)cc4)c(C)nn23)CC1	none (no result: HCV inh, Pf growth 48h, Pf growth 96h)
COc1cc(NC(=O)c2sc3nc4n(c(=O)c3c2C)CCCCC4)cc(OC)c1OC	none (no result: HCV inh, Pf growth 48h, Pf growth 96h)
Cc1cccc2cc(CN(Cc3ccco3)C(c3nnnn3CCc3ccccc3)C(C)C)c(=O)[nH]c12 (configuration not stated)	HCV inh inconclusive, Pf growth 48h 1.9µM
CCN[C@@H](C)Cc1cccc(C(F)(F)F)c1	none (no result: Pf growth 48h, Pf growth 96h)
O=C1C(n2ccc3ccccc32)c2ccccc2N1Cc1ccc(Cl)nc1 (configuration not stated)	none (no result: HCV inh, Pf growth 48h, Pf growth 96h)
COc1cc2c(c(OC)c1OC)-c1ccc(SC)c(=O)cc1C(NC(=O)C(F)(F)F)CC2 (configuration not stated)	HCMV inh -81.5 (no result: Pf growth 48h, Pf growth 96h)
Cc1ccc(NC(=O)c2ccc(CN3CC(=O)N4CCCCC4C3=O)cc2)cc1C (configuration not stated)	none (no result: HCV inh, Pf growth 48h, Pf growth 96h)
O=c1c2ccccc2nc(/C=C/c2ccc(O)cc2)n1-c1ccc(O)cc1	HCV inh inconclusive, Pf growth 48h inconclusive
COC(=O)NCC(c1cccnc1)N1CCN(c2ccc(F)cc2)CC1 (configuration not stated)	none (no result: HCV inh, Pf growth 48h, Pf growth 96h)
Cc1ccc(OCC(O)CN2CCCC2)cc1 (configuration not stated)	Pf growth 96h inconclusive
COc1cccc(OC)c1C(=O)NC(=S)Nc1ccc2oc(=O)ccc2c1	Pf growth 48h 3.3µM, Pf growth 96h 1.9µM
N#CCSc1nc2c(c(=O)n1Cc1ccco1)C1(CCCC1)Cc1ccccc1-2	HCV inh inconclusive, HCMV inh inconclusive, Pf growth 96h inconclusive
COc1ccc(-c2cc3ccccc3n2CC(O)CN2CCCCC2)cc1 (configuration not stated)	HCMV inh -81, Pf growth 96h inconclusive
OC(CN1CCOCC1)Cn1c2ccccc2c2ccccc21 (configuration not stated)	Pf growth 48h inconclusive
CC(=O)c1cccc(CN2CCCCC2C(=O)Nc2ccc(Oc3ccccc3)nc2)c1 (configuration not stated)	HCV inh inconclusive, Pf growth 48h inconclusive
Cc1ccc(Nc2ccc(C(=O)O)cc2[N+](=O)[O-])cc1	Pf growth 96h 9.3µM (no result: Pf growth 48h)
NC(N)=N/N=C/c1ccc(OCc2ccc(Cl)cc2)cc1	HCV inh inconclusive, Pf growth 48h 0.33µM, Pf growth 96h 2.3µM
COc1cc2c(c(OC)c1OC)-c1ccc(SC)c(=O)cc1C(NC(C)=O)CC2 (configuration not stated)	HCMV inh -93.5 (no result: Pf growth 48h, Pf growth 96h)
C[C@@H](NCCCc1cccc(C(F)(F)F)c1)c1cccc2ccccc12	Pf growth 48h 7.6µM, Pf growth 96h 12µM (no result: HCV inh)
